This passage reports growth results from PubChem BioAssay (NCI).

Among the test systems are HCT-15 colon; HT29 colon; SNB-75 CNS; SNB-19 CNS; U251 CNS; SK-MEL-5 melanoma; UACC-62 melanoma; LOX IMVI melanoma; SK-MEL-28 melanoma; PC-3 prostate.
Holding throughout (test): NCI-60 one-dose screen, 48 h (100 = growth as untreated, 0 = no growth, -100 = all killed)
What all share (conditions): 10 µM unless noted

About 83,000 compounds went through this panel and 20% of them were active in at least one assay; those are over-represented in the sample as a whole.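 Cells were grown in 96-well plates and exposed to the test compound at a single concentration for 48 hours; results are reported as percent growth, with values below 10 considered active.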 Unmarked numbers belong to inactive results. Activity calls are given as the source filed them.

For the compound `O=C(Nc1ccc(Cl)cc1)Nc1nc2ccc(OC(F)(F)F)cc2o1`, the growth is 77.5% with HCT-15 colon; 84.7% in the experiment with HT29 colon; 97% in the experiment on SNB-75 CNS; 93.2% in the experiment on SNB-19 CNS; 83.1% in the experiment on U251 CNS; 90.8% in the experiment on SK-MEL-5 melanoma. Also, the growth is 82.9% with UACC-62 melanoma, 103% in the experiment with LOX IMVI melanoma and 108% in the experiment with SK-MEL-28 melanoma.
As to `CCSc1nc(-c2ccco2)n2nc(-c3ccco3)cc2n1`, the growth with HCT-15 colon was 78.1%; in the experiment on HT29 colon it was 99.4%; with SNB-75 CNS, 83.2%; with SNB-19 CNS it was 113%; in the experiment on U251 CNS, 96.8%; in the experiment with SK-MEL-5 melanoma, 78.3%. Also, the growth is 89.8% in the experiment on UACC-62 melanoma, 88.3% in the experiment on LOX IMVI melanoma and 120% in the experiment on SK-MEL-28 melanoma.
Take `Fc1ccccc1C1c2ccccc2-c2nccn21` (stereo not given): the growth was 99.2% in the experiment with HCT-15 colon; 100% with HT29 colon; 98.2% in the experiment on SNB-75 CNS; 100% with SNB-19 CNS; 98.8% with U251 CNS; 87.3% in the experiment on PC-3 prostate. Also, the growth with UACC-62 melanoma was 89%; in the experiment on LOX IMVI melanoma it was 98.1%; in the experiment on SK-MEL-28 melanoma, 109%.
As for `COC(=O)Nc1ccc2ccc3c(NC(=O)OC)ccc4ccc1c2c43` (tested in a mixture with another compound), the growth in the experiment with HCT-15 colon is 35.6%; with HT29 colon, 30.6%; with SNB-75 CNS, 50.7%; in the experiment with SNB-19 CNS, 60.8%; with U251 CNS, 41%; in the experiment with SK-MEL-5 melanoma, 37.3%. Moreover, the growth is 41.5% in the experiment on UACC-62 melanoma, 32.9% with LOX IMVI melanoma and 73.3% with SK-MEL-28 melanoma.
As for `COc1ccc(CCN2C(=O)CCC3=C2CCCC3=O)cc1OC`, the growth with HCT-15 colon was 97.6%; in the experiment with HT29 colon, 108%; in the experiment on SNB-75 CNS, 82.3%; in the experiment on SNB-19 CNS it was 100%; in the experiment on PC-3 prostate, 96.6%; with SK-MEL-5 melanoma, 99.1%. Besides, the figures for the growth with UACC-62 melanoma, in the experiment on LOX IMVI melanoma and in the experiment with SK-MEL-28 melanoma were 105%, 98.8% and 108%, respectively.
`CNNc1ncnc2c1cnn2-c1ccc(S(N)(=O)=O)cc1`: the growth in the experiment on HCT-15 colon was 103%; in the experiment on HT29 colon, 95.2%; in the experiment on SNB-75 CNS, 104%; in the experiment on SNB-19 CNS, 105%; in the experiment on PC-3 prostate, 81.4%; in the experiment with SK-MEL-5 melanoma, 91.2%. For the same compound, the values for the growth with UACC-62 melanoma, with LOX IMVI melanoma and in the experiment with SK-MEL-28 melanoma were 100%, 97.5% and 109%, respectively.
For `Clc1ccc2nc(CI)c(CI)nc2c1`, the growth is 27.1% in the experiment with HCT-15 colon; 100% in the experiment on HT29 colon; 96.6% with SNB-75 CNS; 97.1% with SNB-19 CNS; 71.7% in the experiment with U251 CNS; 75% in the experiment with SK-MEL-5 melanoma. The growth with UACC-62 melanoma is 81.9%; in the experiment on LOX IMVI melanoma, 14.9%; with SK-MEL-28 melanoma, 113%.
With `Cc1ccc(OCC(=O)Nc2ccc(Oc3ccccc3)cc2)c([N+](=O)[O-])n1`, the growth in the experiment on HCT-15 colon is 95.2%; in the experiment with HT29 colon, 95%; in the experiment with SNB-75 CNS it was 78.8%; with SNB-19 CNS it was 58.7%; with U251 CNS, 85%; with SK-MEL-5 melanoma, 44.2%. Further, the results for the growth in the experiment with UACC-62 melanoma, in the experiment on LOX IMVI melanoma and with SK-MEL-28 melanoma were 60.9%, 89.6% and 111%, respectively.
Consider `c1ccc2nc(N/N=C3\CCCCC3C3CCCCC3)ccc2c1` (stereo not given), for which the growth in the experiment with HCT-15 colon is 33.5%; with HT29 colon it was 26.6%; in the experiment on SNB-75 CNS, 70.2%; in the experiment on SNB-19 CNS it was 76%; in the experiment on U251 CNS, 41.6%; with PC-3 prostate, 14%. Further, the growth in the experiment with UACC-62 melanoma is 50.8%; in the experiment with LOX IMVI melanoma, 23.4%; in the experiment with SK-MEL-28 melanoma, 62.6%.
For the compound `N#Cc1ncc(-c2ccc(C(F)(F)F)cc2)c(NC2CCCCCC2)n1`, the growth with HCT-15 colon is 57.1%; in the experiment on HT29 colon it was 19.1%; in the experiment with SNB-75 CNS, 49.7%; in the experiment on SNB-19 CNS, 35.2%; in the experiment on PC-3 prostate, 4.57% (active); with SK-MEL-5 melanoma it was -6.45% (active). Besides, the growth in the experiment on UACC-62 melanoma was 13.2%; with LOX IMVI melanoma, 32.5%; with SK-MEL-28 melanoma it was 36.5%.
For `O=C(COc1cccc(/C=C2\Oc3ccc4ccccc4c3C2=O)c1)c1ccc(Cl)cc1`, the growth with HCT-15 colon is 72.4%; in the experiment on HT29 colon, 103%; in the experiment with SNB-75 CNS, 90.5%; with SNB-19 CNS, 92%; in the experiment with PC-3 prostate it was 77.5%; with SK-MEL-5 melanoma, 89.3%. Besides, the growth with UACC-62 melanoma is 82.8%; in the experiment on LOX IMVI melanoma, 10.6%; in the experiment with SK-MEL-28 melanoma it was 113%.
For the compound `CCOC(CNCc1cc(C)c2[nH]c3ccccc3c2c1C)OCC`, the growth with HCT-15 colon is 80.7%; with HT29 colon it was 53.1%; in the experiment on SNB-75 CNS, 73.6%; in the experiment on SNB-19 CNS, 78.6%; with U251 CNS, 83.2%; in the experiment on SK-MEL-5 melanoma, 79.8%. Also, the growth with UACC-62 melanoma was 77.9%; in the experiment with LOX IMVI melanoma it was 77.2%; in the experiment with SK-MEL-28 melanoma it was 97.3%.
With `COc1cc(-c2nc3nc4sc(C)c(C)c4c(=O)n3[nH]2)cc(OC)c1OC`, the growth was 73.5% with HCT-15 colon; 82.3% in the experiment on HT29 colon; 80.1% in the experiment with SNB-75 CNS; 92.9% in the experiment with SNB-19 CNS; 85.1% with PC-3 prostate; 55.3% in the experiment with SK-MEL-5 melanoma. The results for the growth in the experiment with UACC-62 melanoma, with LOX IMVI melanoma and with SK-MEL-28 melanoma were 61.5%, 81.7% and 87.6%, respectively.
Regarding `CCCCCCCCCCCCCCCCCC1=NC(C)(CO)CO1` (stereo not given), the growth in the experiment with HCT-15 colon is 92.4%; in the experiment on HT29 colon it was 92.8%; in the experiment on SNB-75 CNS it was 120%; with SNB-19 CNS, 101%; with PC-3 prostate, 73.4%; in the experiment on SK-MEL-5 melanoma it was 97.1%. For the same compound, the growth was 86.7% in the experiment with UACC-62 melanoma, 98% with LOX IMVI melanoma and 109% with SK-MEL-28 melanoma.
As to `COc1ccc(CNC(=O)c2c(C)n([O-])c3ccc(OC)cc3[n+]2=O)cc1`, the growth is 103% in the experiment on HCT-15 colon; 93.2% in the experiment on HT29 colon; 99.1% with SNB-75 CNS; 97.8% in the experiment with SNB-19 CNS; 96.3% in the experiment on U251 CNS; 95% in the experiment on SK-MEL-5 melanoma. Besides, the growth was 94.9% in the experiment with UACC-62 melanoma, 101% with LOX IMVI melanoma and 108% with SK-MEL-28 melanoma.
